Assay results: PubChem BioAssay (EPA / NIEHS)
Where a structure was tested more than once in an assay, its records may differ in their call. The source made the active and inactive calls. How the source made its calls: active means hit-call score of the fitted dose curve at least 0.9, where 1 is the maximum; inactive means score below 0.9.

Assays:
[1] = read-out: TIMP metallopeptidase inhibitor 2 (TIMP2), TIMP2 (gene 7077); test: BSK_KF3CT_TIMP2: BioMAP Diversity Plus: KF3CT Assay for TIMP metallopeptidase inhibitor 2 (TIMP2) Biomarker Activity (AID 2283071); conditions: primary human keratinocytes with fibroblasts; actives raise or lower the signal
In short: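 TIMP-2 measured by ELISA at 24 h in human keratinocyte/fibroblast primary co-cultures exposed to chemicals. Both increases and decreases were fitted against DMSO. Parallel cultures were stained with SRB for total protein as an overt-cytotoxicity check.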

[2] = read-out: Transforming growth factor beta 1 (TGFb1), TGFB1 (gene 7040); test: BSK_KF3CT_TGFb1: BioMAP Diversity Plus: KF3CT Assay for Transforming growth factor beta 1 (TGFb1) Biomarker Activity (AID 2283072); conditions: primary human keratinocytes with fibroblasts; actives raise or lower the signal
In short: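 ELISA quantifies TGF-b1 at 24 h post-dose in a primary human skin co-culture of keratinocytes and fibroblasts, with gain or loss judged against DMSO. Parallel SRB total-protein staining flags overt cytotoxicity.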

[3] = read-out: C-C motif chemokine 2 (Homo sapiens) (UniProt P13500); test: BSK_KF3CT_MCP1: BioMAP Diversity Plus: KF3CT Assay for Monocyte Chemoattractant Protein 1 (MCP1/CCL2) Biomarker Activity (AID 2283073); conditions: primary human keratinocytes with fibroblasts; actives raise or lower the signal
In short: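 Biomarker MCP-1 is measured by ELISA in primary human keratinocytes co-cultured with foreskin fibroblasts, 24 h after chemical treatment; DMSO serves as the negative control and activity baseline.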

[4] = read-out: Matrix Metallopeptidase 9 (MMP9), MMP9 (gene 4318); test: BSK_KF3CT_MMP9: BioMAP Diversity Plus: KF3CT Assay for Matrix Metallopeptidase 9 (MMP9) Biomarker Activity (AID 2283074); conditions: primary human keratinocytes with fibroblasts; actives raise or lower the signal;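 on AC50: MMP9 protein level quantified by ELISA in the co-culture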
In short: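 ELISA read-out of MMP-9 at 24 h post-dosing in a co-culture of human skin keratinocytes and foreskin fibroblasts. Gain or loss of signal was fitted in both directions against DMSO.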

[5] = read-out: urokinase plasminogen activator (uPA), PLAU (gene 5328); test: BSK_KF3CT_uPA: BioMAP Diversity Plus: KF3CT Assay for urokinase plasminogen activator (uPA) Biomarker Activity (AID 2283075); conditions: primary human keratinocytes with fibroblasts; actives raise or lower the signal
In short: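 Skin co-culture (keratinocytes + foreskin fibroblasts), human primary; 24 h post-dose; uPA by ELISA; gain/loss fit vs DMSO baseline.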

[6] = read-out: CD40, CD40 (gene 958); test: BSK_LPS_CD40: BioMAP Diversity Plus: LPS Assay for CD40 Biomarker Activity (AID 2283076); conditions: primary human HUVEC with PBMC; actives raise or lower the signal
In short: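 Using a multiplexed primary human co-culture (umbilical vein endothelium plus PBMC), CD40 was read by ELISA 24 h after dosing, with cytotoxicity tracked by sulforhodamine B staining of parallel cultures and activity fitted bidirectionally versus DMSO.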

[7] = read-out: E-selectin (Homo sapiens) (UniProt P16581); test: BSK_LPS_Eselectin: BioMAP Diversity Plus: LPS Assay for Eselectin Biomarker Activity (AID 2283077); conditions: primary human HUVEC with PBMC; actives raise or lower the signal
In short: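 Dose chemical onto LPS-driven HUVEC/PBMC co-culture; after 24 h, run ELISA for E-selectin; fit up- and down-going responses relative to DMSO control.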

[8] = read-out: Interleukin-8 (IL8), CXCL8 (gene 3576); test: BSK_LPS_IL8: BioMAP Diversity Plus: LPS Assay for Interleukin-8 (IL8) Biomarker Activity (AID 2283078); conditions: primary human HUVEC with PBMC; actives raise or lower the signal
In short: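 In this LPS system, chemical-treated human umbilical vein endothelium/PBMC co-cultures were harvested at 24 h for IL-8 ELISA.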

[9] = BSK_LPS_SRB: Viability Assessment in the BioMAP Diversity Plus: LPS Assay (AID 2283079); conditions: primary human HUVEC with PBMC;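 further: total protein by sulforhodamine B absorbance as a cytotoxicity measure; measured one day after compound addition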
In short: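 Cytotoxicity endpoint in human endothelial–PBMC co-culture: 24 h exposure, then SRB (0.1%) staining, 560 nm read.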

[10] = read-out: Interleukin-1 alpha (IL1a), IL1A (gene 3552); test: BSK_LPS_IL1a: BioMAP Diversity Plus: LPS Assay for Interleukin-1 alpha (IL1a) Biomarker Activity (AID 2283080); conditions: primary human HUVEC with PBMC; actives raise or lower the signal
In short: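 Primary human HUVEC and PBMC co-culture stimulated with LPS is dosed and harvested at 24 h. Both increases and decreases in ELISA-measured IL-1a are scored relative to DMSO.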

[11] = read-out: Monocyte Chemoattractant Protein-1 (MCP1), CCL2 (gene 6347); test: BSK_LPS_MCP1: BioMAP Diversity Plus: LPS Assay for Monocyte Chemoattractant Protein-1 (MCP1) Biomarker Activity (AID 2283081); conditions: primary human HUVEC with PBMC; actives raise or lower the signal;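 on AC50: secreted MCP-1 protein quantified by ELISA in culture supernatant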
In short: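 Values derive from bidirectional fitting against DMSO of ELISA-measured MCP-1 in a human primary endothelial and mononuclear cell co-culture, 24 h after chemical addition under LPS activation.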

[12] = BSK_LPS_PGE2: BioMAP Diversity Plus: LPS Assay for Prostaglandin E2 (PGE2) Biomarker Activity (AID 2283082); conditions: primary human HUVEC with PBMC; actives raise or lower the signal;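 on AC50: secreted prostaglandin E2 measured by ELISA in LPS-stimulated co-culture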
In short: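 PGE2 release measured by ELISA in an LPS-activated co-culture of human umbilical vein endothelial cells and peripheral blood mononuclear cells, read at 24 h post-dosing. DMSO served as baseline for bidirectional curve fitting.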

[13] = read-out: Macrophage colony-stimulating factor (MCSF), CSF1 (gene 1435); test: BSK_LPS_MCSF: BioMAP Diversity Plus: LPS Assay for Macrophage colony-stimulating factor (MCSF) Biomarker Activity (AID 2283083); conditions: primary human HUVEC with PBMC; actives raise or lower the signal
In short: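 Bidirectional fit versus DMSO of ELISA-measured M-CSF in co-cultured human umbilical vein endothelial cells and PBMC, sampled 24 h after dosing.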

[14] = read-out: Tumor necrosis factor (Homo sapiens) (UniProt P01375); test: BSK_LPS_TNFa: BioMAP Diversity Plus: LPS Assay for Tumour Necrosis Factor alpha (TNFa) Biomarker Activity (AID 2283085); conditions: primary human HUVEC with PBMC; actives raise or lower the signal;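 on AC50: TNFa protein level quantified by ELISA in the co-culture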
In short: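 TNFa was quantified by ELISA in LPS-activated co-cultures of human endothelial cells and PBMC, 24 h post-dosing. Both increases and decreases versus DMSO were fitted.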

[15] = read-out: Vascular cell adhesion molecule 1 (VCAM1), VCAM1 (gene 7412); test: BSK_LPS_VCAM1: BioMAP Diversity Plus: LPS Assay for Vascular cell adhesion molecule 1 (VCAM1) Biomarker Activity (AID 2283086); conditions: primary human HUVEC with PBMC; actives raise or lower the signal
In short: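 VCAM-1 quantified by ELISA in an LPS-activated co-culture of human endothelial cells and peripheral blood mononuclear cells, read 24 h post-treatment. Fitted in both directions versus DMSO; parallel SRB staining flags overt cytotoxicity.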

[16] = read-out: CD38, CD38 (gene 952); test: BSK_SAg_CD38: BioMAP Diversity Plus: SAg Assay for CD38 Biomarker Activity (AID 2283087); conditions: primary human HUVEC with PBMC; actives raise or lower the signal
In short: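 CD38 quantified by ELISA (fluorescence) in a superantigen-activated endothelial cell–PBMC co-culture at 24 h post-dose. Activity fitted in both directions relative to DMSO; parallel SRB and Alamar Blue cytotoxicity read-outs.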

[17] = read-out: CD40, CD40 (gene 958); test: BSK_SAg_CD40: BioMAP Diversity Plus: SAg Assay for CD40 Biomarker Activity (AID 2283088); conditions: primary human HUVEC with PBMC; actives raise or lower the signal
In short: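 Endpoint derived by fitting increases or decreases versus DMSO controls. CD40 is detected by fluorescence ELISA in a human vascular co-culture of endothelium and PBMC at 24 h.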

[18] = read-out: CD69, CD69 (gene 969); test: BSK_SAg_CD69: BioMAP Diversity Plus: SAg Assay for CD69 Biomarker Activity (AID 2283089); conditions: primary human HUVEC with PBMC; actives raise or lower the signal;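 on AC50: cell surface CD69 protein quantified by ELISA with fluorescence detection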
In short: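 HUVEC co-cultured with PBMC were dosed with chemical, and CD69 was measured by ELISA with fluorescence read-out 24 h later. Bidirectional curve fitting used DMSO as negative control and activity baseline.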

[19] = read-out: Tissue Factor, F3 (gene 2152); test: BSK_LPS_TissueFactor: BioMAP Diversity Plus: LPS Assay for Tissue Factor Biomarker Activity (AID 2283084); conditions: primary human HUVEC with PBMC; actives raise or lower the signal
In short: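 Read-out: CD142 ELISA, 24 h. System: LPS-driven human endothelial/PBMC co-culture. Analysis: up- or down-signal fitted against DMSO.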

Measured: AC50

Sequence of Tumor necrosis factor (Homo sapiens) (P01375 whole entry, looked up): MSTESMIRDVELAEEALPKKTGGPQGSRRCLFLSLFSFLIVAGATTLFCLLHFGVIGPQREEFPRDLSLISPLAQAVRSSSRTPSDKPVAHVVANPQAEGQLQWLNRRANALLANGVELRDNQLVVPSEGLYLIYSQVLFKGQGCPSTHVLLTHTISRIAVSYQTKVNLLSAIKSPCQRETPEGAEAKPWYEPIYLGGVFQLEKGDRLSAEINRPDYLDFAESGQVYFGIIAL
Sequence of E-selectin (Homo sapiens) (P16581 whole entry, looked up): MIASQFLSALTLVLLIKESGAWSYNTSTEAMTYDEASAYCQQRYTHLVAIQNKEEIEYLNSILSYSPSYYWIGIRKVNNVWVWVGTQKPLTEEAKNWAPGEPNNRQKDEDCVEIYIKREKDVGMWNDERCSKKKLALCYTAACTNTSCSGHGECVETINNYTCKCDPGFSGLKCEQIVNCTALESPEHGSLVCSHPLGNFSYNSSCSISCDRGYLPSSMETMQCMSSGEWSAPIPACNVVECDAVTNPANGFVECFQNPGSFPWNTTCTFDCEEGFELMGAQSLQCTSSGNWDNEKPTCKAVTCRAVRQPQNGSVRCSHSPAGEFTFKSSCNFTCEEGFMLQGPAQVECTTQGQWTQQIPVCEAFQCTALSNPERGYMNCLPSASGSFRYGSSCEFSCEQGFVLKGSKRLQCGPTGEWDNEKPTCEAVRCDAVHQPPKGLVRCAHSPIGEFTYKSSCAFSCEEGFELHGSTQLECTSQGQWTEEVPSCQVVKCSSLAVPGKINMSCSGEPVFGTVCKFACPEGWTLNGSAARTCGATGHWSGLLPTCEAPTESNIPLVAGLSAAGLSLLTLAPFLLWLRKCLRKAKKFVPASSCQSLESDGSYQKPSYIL

CCCCOC(=O)c1ccccc1C(=O)O
not listed: [19]
inactive: all other assays above

CC(C1CC1)C(O)(Cn1cncn1)c1ccc(Cl)cc1 (stereo not given)
active: [14] 4.36 µM
not listed: [19]
inactive: all other assays above

CN(C)[C@@H]1C(=O)C(C(N)=O)=C(O)[C@@]2(O)C(=O)C3=C(O)c4c(O)cccc4[C@@](C)(O)[C@H]3[C@H](O)[C@@H]12
active: [14] 14.7 µM | [18] 5.09 µM
inactive: [1] | [2] | [3] | [4] | [5] | [6] | [7] | [8] | [9] | [10] | [11] | [12] | [13] | [14] | [15] | [16] | [17] | [18]

COP(=O)(OC)OC(Br)C(Cl)(Cl)Br (stereo not given)
inactive: [12]
active: [1] 31.3 µM | [2] 32.3 µM | [3] 31.1 µM | [4] 30.4 µM | [5] 36.9 µM | [6] 19.4 µM | [7] 32.3 µM | [8] 30.8 µM | [9] 26 µM | [10] 32.3 µM | [11] 36.5 µM | [13] 28.5 µM | [14] 28.9 µM | [15] 26.4 µM | [16] 31.5 µM | [17] 30.2 µM | [18] 30.1 µM

CSc1nnc(C(C)(C)C)c(=O)n1N
inactive: all assays above

CCc1cnc(C2=NC(C)(C(C)C)C(=O)N2)c(C(=O)O)c1 (stereo not given)
not listed: [19]
inactive: all other assays above

CC1=NNC(=O)N(/N=C/c2cccnc2)C1
not listed: [19]
inactive: all other assays above

S=C1NCCN1
not listed: [19]
inactive: all other assays above

CN(C)NC(=O)CCC(=O)O
not listed: [19]
inactive: all other assays above

CCOP(=S)(OCC)SCCSCC
active: [5] 29.4 µM
not listed: [19]
inactive: all other assays above

C[Si](Cn1cncn1)(c1ccc(F)cc1)c1ccc(F)cc1
active: [7] 15 µM | [12] 1.62 µM | [13] 14.7 µM | [16] 29.9 µM | [17] 27 µM
not listed: [19]
inactive: all other assays above

C#CCC1=C(C)C(OC(=O)C2C(C=C(C)C)C2(C)C)CC1=O (stereo not given)
active: [6] 20 µM | [7] 28.4 µM | [8] 26.7 µM | [9] 29.1 µM | [10] 31.9 µM | [11] 33.4 µM | [12] 3.87 µM | [13] 23.4 µM | [14] 32.9 µM | [15] 14.8 µM | [16] 33.7 µM | [17] 26.5 µM | [18] 29.8 µM
inactive: [1] | [2] | [3] | [4] | [5] | [19]
